Screening data from PubChem.
Rtt109 Vps75: inhibitors of C. albicans Rtt109/Vps75 HAT, primary screen, biochemical, ThioGlo CoA-SH fluorescence, plate reader. AID 540336, 2011. 330,000 compounds, 0.16% hits. purified Rtt109/Vps75, 4 h. inhibition, % at 34.9 µM;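 active means inhibition of at least 50% in every replicate; inconclusive means best replicate reaches 50% inhibition but some replicates fall short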
ABHD5 PLIN5 PPI: ABHD5-PLIN5 interaction inhibitors, primary screen, cell lysate, split luciferase complementation, luminescence | Perilipin-5 (Homo sapiens) + 1-acylglycerol-3-phosphate O-acyltransferase ABHD5 (Homo … | AID 602281, 2012 | Split G. princeps luciferase complementation, 4 h | 360,000 compounds, 0.78% hits | inhibition, % at 4 µM;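 active means inhibition above the mean inhibition across every tested compound plus 3 SD, cut at about 22% in these data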
DAGLB inhibitor: DAGLB lipase inhibitors, primary screen, biochemical, fluorescence, HTS; HEK293T DAGLB membrane lysate, EnzChek fluorogenic substrate; inhibition, % at 5.17 µM; AID 504411, 2011; Diacylglycerol lipase-beta (Homo sapiens), Q8NCG7; 340,000 compounds, 0.059% hits; in the data active means inhibition above about 34%
Cardio protect: cardioprotection against H2O2-induced cell death, primary screen, uHTS, H9c2 cells, ATPLite luminescence; H9c2 cardiomyocytes, H2O2 injury protection, 2 h; protection from H2O2 cell death, % at 20 µM; 360,000 compounds, 0.63% hits; AID 588492, 2011;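 active means compounds giving at least 50% protection of heart cells from peroxide-induced death in the single-dose screen, raw or plate-pattern-corrected value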
HGIII-sPLA2 inh: human group III sPLA2 inhibitors, primary screen, biochemical, QFRET, BODIPY PC-A2 liposome substrate; Group 3 secretory phospholipase A2 (Homo sapiens), Q9NZ20; QFRET BODIPY PC-A2 liposome hydrolysis, fluorescence; inhibition, % at 12.2 µM; 370,000 compounds, 0.56% hits;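 active means inhibition above mean plus 3 SD of compounds lying within the high and low control bounds, cut at about 19% in these data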
Target sequence (Q9NZ20 whole entry, looked up): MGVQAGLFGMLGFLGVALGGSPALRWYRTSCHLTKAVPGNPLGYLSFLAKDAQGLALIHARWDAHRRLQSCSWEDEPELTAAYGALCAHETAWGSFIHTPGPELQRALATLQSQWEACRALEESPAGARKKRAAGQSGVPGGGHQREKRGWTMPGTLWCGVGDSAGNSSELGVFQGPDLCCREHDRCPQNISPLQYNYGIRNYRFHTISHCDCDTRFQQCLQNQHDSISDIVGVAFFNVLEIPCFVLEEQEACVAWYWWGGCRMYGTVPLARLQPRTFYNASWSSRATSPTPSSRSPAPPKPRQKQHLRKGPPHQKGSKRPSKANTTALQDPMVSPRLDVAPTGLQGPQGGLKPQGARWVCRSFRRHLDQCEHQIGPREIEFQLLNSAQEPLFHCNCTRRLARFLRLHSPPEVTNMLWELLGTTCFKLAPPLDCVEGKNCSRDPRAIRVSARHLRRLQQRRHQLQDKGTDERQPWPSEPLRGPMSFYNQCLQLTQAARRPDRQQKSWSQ
Myeloid diff 2: induction of myeloid progenitor differentiation, primary screen, cell-based, flow cytometry, MLPCN library; AID 624256, 2012; ER-HoxA9 myeloid progenitors, lysozyme-GFP differentiation; calls only at 10 µM; 360,000 compounds, 1% hits;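 active means normalized GFP-positive differentiation at or above the plate's own cutoff, the solvent-only control mean plus 3 SD; inconclusive means no clear call, values can overlap the other calls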;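 further: cells exposed to compound for four days before flow analysis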
DAGLB confirm: DAGLB lipase inhibitors, retest, confirmation, biochemical, fluorescence, HEK293T membranes; shares compounds with DAGLB inhibitor; HEK293T DAGLB membrane lysate, EnzChek fluorogenic substrate; inhibition, % at 5.17 µM; 190 compounds, 73% hits;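 active means mean inhibition over triplicate wells above a set limit taken from the primary lipase screen, cut at about 34% in these data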
ABHD5 PLIN5 conf: ABHD5-PLIN5 interaction inhibitors, confirmation, biochemical, luminescence. shares compounds with ABHD5 PLIN5 PPI. inhibition, % at 4 µM. 2,200 compounds, 67% hits; in the data active means inhibition above about 23%
HNF4 counter: HNF4 dimerization inhibitors, counter-screen for ABHD5-PLIN5 interaction inhibitor project, biochemical, split-luciferase complementation, luminescence; shares compounds with ABHD5 PLIN5 PPI; inhibition, % at 4 µM; 2,200 compounds, 77% hits;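 active means mean inhibition across replicate wells exceeding the computed hit threshold, cut at about 13% in these data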;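 further: light from luciferase halves that rejoin when HNF4 fusion proteins dimerize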
hGIII sPLA2 conf: human group III sPLA2 inhibitors, confirmation, biochemical, QFRET, triplicate; shares compounds with HGIII-sPLA2 inh; recombinant hGIII-sPLA2, BODIPY PC-A2 QFRET fluorescence; inhibition, % at 12.2 µM; 2,000 compounds, 34% hits; AID 743280, 2014;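 active means mean inhibition across triplicates above the hit cutoff set in the earlier primary screen, cut at about 19% in these data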
BODIPY interf: 535nm fluorescence optical interference, confirmation, artefact control for HGIII-sPLA2 inhibitor project, biochemical, QFRET. BODIPY FL product fluorescence interference. shares compounds with HGIII-sPLA2 inh. inhibition, % at 12.2 µM. 2,000 compounds, 8.5% hits;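 active means average inhibition above the solvent-only control mean plus 3 SD, cut at about 6% in these data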
Of the large screens only hits and unclear results are named; the others gave an inactive call (follow-up assays come after a bar, where shown). A selection: hits, their analogues and other compounds. The true share with any hit is near 2.9%.

CC(C)=CCCC(C)c1cc(C(=O)NCCc2ccc(O)cc2)c(N)s1 (centres undefined)	none (no result: Rtt109 Vps75, DAGLB inhibitor, Cardio protect)
CN(CC(=O)N1CCCC1)S(=O)(=O)c1ccc(Cl)cc1	ABHD5 PLIN5 PPI 27 (no result: Rtt109 Vps75) | ABHD5 PLIN5 conf inactive | HNF4 counter inactive
CCSC1=NC(=O)/C(=C2/C=Cc3ccccc3N2CC)S1	DAGLB inhibitor 37, HGIII-sPLA2 inh 21 | DAGLB confirm 41 | hGIII sPLA2 conf 46 | BODIPY interf 9.6
COC(=O)C1CN(Cc2ccc(OC)cc2)CCS(=O)(=O)N1Cc1cn(Cc2ccc(Cl)cc2)nn1 (centres undefined)	none (no result: Rtt109 Vps75, ABHD5 PLIN5 PPI, DAGLB inhibitor, Cardio protect, Myeloid diff 2)
COc1ccc(NC(=O)CN2CCC(n3c(C)nc4cc(F)ccc43)CC2)c(OC)c1	none
C=CCN1N=C(/C=C/c2ccc(C)cc2)CCC1=O	none
CN1c2ccc([N+](=O)[O-])cc2N(C)C1(C)c1ccccc1 (centres undefined)	DAGLB inhibitor 37, HGIII-sPLA2 inh 25 | DAGLB confirm inactive | hGIII sPLA2 conf 44 | BODIPY interf 8.0
CC1=NNC(=O)/C1=C\c1cn(-c2ccccc2)nc1-c1cccs1	ABHD5 PLIN5 PPI 36.9, Myeloid diff 2 inconclusive | ABHD5 PLIN5 conf 100.2 | HNF4 counter 101.8
O=C1C=CC2(C=C1)O[C@H](Cc1ccccc1)[C@@H](Cc1ccccc1)O2	ABHD5 PLIN5 PPI 98.2, Myeloid diff 2 active | ABHD5 PLIN5 conf 103.3 | HNF4 counter 109.1
COc1cccc(-n2c(SCc3cc(=O)oc4cc(O)c(O)cc34)nc3ccccc3c2=O)c1	DAGLB inhibitor 40, HGIII-sPLA2 inh 20 | DAGLB confirm inactive | hGIII sPLA2 conf inactive | BODIPY interf inactive
C#CCN(C[C@@H]1[C@@H](OC(=O)NCC2CCCCC2)[C@@H](OC(=O)NCC2CCCCC2)Cn2c(=O)ccc(=O)n21)S(=O)(=O)c1ccc(C)cc1	ABHD5 PLIN5 PPI 41.8 (no result: Rtt109 Vps75, Myeloid diff 2) | ABHD5 PLIN5 conf 57.2 | HNF4 counter 18.3
Cc1cn([C@H]2C[C@H](O)[C@@H](/C=C/C(=O)NCc3ccc(N(C)C)cc3)O2)c(=O)[nH]c1=O	none (no result: Rtt109 Vps75, DAGLB inhibitor)
Nc1ccc2c(c1)C(=O)c1cc(Cl)c(Cl)cc1-2	DAGLB inhibitor 34, HGIII-sPLA2 inh 31 | DAGLB confirm 39 | hGIII sPLA2 conf 35 | BODIPY interf 14
Cc1ccc(-c2ccc(=O)n(CC(=O)NCCN3C(C)CCCC3C)n2)cc1 (centres undefined)	none
N#Cc1ccc(C(C(=O)NC2CCCCC2)n2c(=O)c(-c3ccco3)nc3ccccc32)cc1 (centres undefined)	ABHD5 PLIN5 PPI 82.3 (no result: Rtt109 Vps75, DAGLB inhibitor, Cardio protect) | ABHD5 PLIN5 conf 84.0 | HNF4 counter 31.6
